From ChEMBL document CHEMBL3988442, “University of Dundee, Small-Polar-MMV Screening Library” (2021)

Legend:
[1] = molecular target: T1, Aspartate--tRNA(Asp/Asn) ligase (Mycobacterium tuberculosis (strain ATCC 25618 / H37Rv)) (UniProt P9WFW3); experiment: Assay for Asp RNA synthetase-1 from Mycobacterium tuberculosis; format: functional; set-up: scale not given: direction of the effect not stated beside the values; settings: 30 µM; note: in the data most compounds retested in dose-response had high values
T1 sequence (whole entry): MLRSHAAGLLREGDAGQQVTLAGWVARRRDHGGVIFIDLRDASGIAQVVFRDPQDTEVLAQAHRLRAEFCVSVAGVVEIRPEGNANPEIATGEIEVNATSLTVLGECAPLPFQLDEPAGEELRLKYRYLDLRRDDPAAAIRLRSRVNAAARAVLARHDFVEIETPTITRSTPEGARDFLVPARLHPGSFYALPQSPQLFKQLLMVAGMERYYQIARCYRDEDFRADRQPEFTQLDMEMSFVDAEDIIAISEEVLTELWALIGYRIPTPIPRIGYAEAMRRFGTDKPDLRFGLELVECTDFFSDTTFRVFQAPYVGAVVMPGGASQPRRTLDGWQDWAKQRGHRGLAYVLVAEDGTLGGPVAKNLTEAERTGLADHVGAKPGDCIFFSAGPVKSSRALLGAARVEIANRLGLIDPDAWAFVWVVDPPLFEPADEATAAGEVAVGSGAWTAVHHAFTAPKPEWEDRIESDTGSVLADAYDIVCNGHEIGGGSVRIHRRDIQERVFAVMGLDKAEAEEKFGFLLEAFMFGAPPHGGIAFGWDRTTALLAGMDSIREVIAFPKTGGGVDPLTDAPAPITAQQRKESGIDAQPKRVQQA

[2] = molecular target: Shiga toxin 2 (Escherichia coli O157:H7) (UniProt P09385+P09386); experiment: E. coli 0.157:H7 Shiga Toxin SOP - stx2 screening assay; format: functional; set-up: scale not given: direction of the effect not stated beside the values; settings: 30 µM

SMILES | Percent Effect [1] | Percent Effect [2]
CC(=O)N1CCC2(CC1)CC(Oc1ccccc1)CO2 (centres undefined) | -1.48% | -19.5%
Cc1cnn(C2CCCN(C(=O)c3cn4cccnc4n3)C2)c1 (centres undefined) | -0.409% | 8.96%
COCC(=O)N1CCCC2(CCN(c3ccsc3)C2=O)C1 (centres undefined) | -1.49% | 0.668%
c1cncc(-c2ccc3c(c2)C2(CC3)CCN(c3nncs3)CC2)c1 | 1.44% | -7.47%
CC(C)C(C(=O)N1CCN(c2ccncc2)CC1)n1cncn1 (centres undefined) | 7.82% | -47.8%
CC(C)(C)c1n[nH]c(C2CN(C(=O)CCc3cscn3)CCO2)n1 (centres undefined) | -2.97% | 7.94%
Cc1cnn(CCNCC(=O)NCc2ccccc2)c1 | 1.29% | 10.2%
CC1CN(Cc2nccn2C)CCN1c1ccc2nncn2n1 (centres undefined) | -6.07% | -28.7%
COc1ccc(-c2noc(CN3CCc4cncnc4C3)n2)cc1 | -0.389% | -15%
COc1ccc2nnc(CCCC(=O)NCc3cccn3C)n2n1 | -1.89% | -44.7%
Cn1cnnc1S(=O)(=O)C1CCN(S(=O)(=O)c2ccc(F)c(Cl)c2)CC1 | 2.04% | -2.86%
CCC(C)c1noc(C2CCN(C(=O)c3cccnc3)CC2)n1 (centres undefined) | 17% | -27.8%
Cn1cccc1CN1CCC2(CCCN(C(=O)c3cnccn3)C2)C1 (centres undefined) | 11.1% | -9.19%
CCc1ccc(CN2CCCC(CO)(CCOC)C2)cc1 (centres undefined) | -1.96% | -14%
CS(=O)(=O)CC(=O)N1C[C@@H]2COC[C@]2(c2nnc(C3CC3)o2)C1 | -1.72% | -40.1%
CN1Cc2c(C(=O)Nc3cccnc3)ncn2-c2ccccc2S1(=O)=O | -2.67% | 6.47%
O=C(c1cccc2c1OCCO2)N1CCCC(n2ccnc2)C1 (centres undefined) | -1.01% | 21.1%
CC(=O)N1CCOC2(CCN(C(=O)c3cnoc3C)CC2)C1 | -1.11% | 4.56%
FC(F)(F)c1nc(NC2CCCC2)c2ccccc2n1 | 0.562% | -0.0663%

SMILES | Percent Effect [1] | Percent Effect [2]
Cn1nnc2c1C(COCC1CC1)CN(C(=O)Cc1ccsc1)C2 (centres undefined) | -2.73% | -6.94%
O=C(C[C@@H]1COC[C@H]2CN(Cc3ccc(F)cc3)C[C@@H]12)N1CCOCC1 | 2.03% | -38.2%
CN(CC(=O)NCc1ccccn1)CC1CCCN1c1cccnn1 (centres undefined) | -4.1% | -17.5%
O=c1[nH]c(CN(Cc2ccco2)C2CCCC2)nc2ccccc12 | -3.64% | -24.3%
CC(NC(=O)N(C)Cc1ccncc1)c1nncn1C (centres undefined) | -5.91% | -0.749%
Cc1nc(COC[C@@H]2CCC[C@@]23CNCCO3)cs1 | 19.4% | -7.74%
CNC(=O)[C@H]1C[C@@H]2CN(S(=O)(=O)c3ccccc3)C[C@@H]2N1C(C)=O | 2.08% | -6.09%
CNC(=O)CC1CC2(CCN(Cc3nccs3)CC2)c2ccccc21 (centres undefined) | -1.76% | -4.71%
CC(=O)N1CCN(Cc2nnc(C(C)(C)C)o2)CC1 | 3.25% | -4.69%
Cc1ccc(NC(=O)CNc2cccc3c2CCCC3)c(Br)c1 | -0.719% | 7.99%
Cc1cc(NC(=O)CN2CCOC(Cn3cccn3)C2)n(C)n1 (centres undefined) | -3.92% | -12.8%
COc1cc(C)c(S(=O)(=O)NCc2cccnc2N(C)C)c(C)c1 | 2.73% | -18.1%
CCCN(CC(=O)NC)C(=O)c1ccc(-c2ccsc2)nc1C | -3.29% | -2.59%
CC(C)N(C)C(=O)C1=NOC2(CCN(C(=O)c3ccncc3)C2)C1 (centres undefined) | -1.05% | -7.21%
Cn1ccnc1CN1CCN(CC(=O)NCC(F)(F)F)CC1 | 1.97% | 18.6%
Cc1noc(CN2CCN(CC(C)O)CC2)n1 (centres undefined) | -2.18% | -6.53%
Cc1ccc(NC(C)C(=O)NCc2cccs2)cc1C (centres undefined) | 3.13% | -30.8%
CC1c2ncc(CNC(=O)C3CC3)n2CCN1Cc1cnn(C)c1 (centres undefined) | 7.02% | -27.6%
CCc1noc(C(C)N2CCOCC2)n1 (centres undefined) | -10.8% | 6.48%

SMILES | Percent Effect [1] | Percent Effect [2]
O=C(COc1cccc2c1CCC2=O)NCCOc1ccccc1 | 12.7% | -35%
c1cnnc(N2CCCC2CNc2nc3ccccc3o2)c1 (centres undefined) | -3.6% | -10.1%
c1ccc(CN2CCN(Cc3cscn3)CC2)cc1 | -2.48% | 3.98%
CC(Cn1cccn1)NC(=O)NCCc1ccc(Cl)s1 (centres undefined) | 4.37% | -19.2%
CN(Cc1ccc(F)cc1)C(=O)NCc1nnc2n1CCCCC2 | -5.74% | -16.9%
Cn1cc(C2CC(=O)NC23CCN(CC2CC2)CC3)cn1 (centres undefined) | -4.05% | -21.4%
CN(C)C(=O)N1CCN(C(=O)CCc2ccccc2)[C@H]2CS(=O)(=O)C[C@H]21 | 3.33% | -13.3%
COCc1cnc2n1CCN(C(=O)C1=CCCCC1)C2C (centres undefined) | -0.348% | -61.5%
CC(=O)N1CCN(C)CC(COCc2ccccc2)C1 (centres undefined) | -1.62% | -22.4%
Cc1csc(Nc2cc(C3CCCCN3C)nc(C)n2)n1 (centres undefined) | -2.66% | -11.8%
COCCN1CCN(CCCS(=O)(=O)c2ccccc2)CC1C (centres undefined) | -4.25% | -5.54%
Cc1ncccc1OC1(C(=O)NCCCN2CCOCC2)CCNCC1 | 1.19% | -8.28%
CC(C)CNC(=O)c1ccc2nnc(C3CCN(S(C)(=O)=O)C3)n2c1 (centres undefined) | 3.22% | 3.22%
COc1ccc(NC(C)C(=O)NCCc2cccs2)cc1F (centres undefined) | 7.04% | -24.3%
O=C(O)c1ccc(S(=O)(=O)Nc2ccc(Cl)c(F)c2)c(F)c1 | -0.533% | -14.1%
O=C1NC(c2ccccc2)=N[C@@]12CC[C@@H]1CN(Cc3ccco3)C[C@@H]12 | 3.61% | -16.5%
CCCc1cc(=O)[nH]c2nnc(SCC(=O)NCc3ccc(C)cc3)n12 | -7.99% | 2.17%
CCN1CC2(CC1=O)CN(C(C)=O)CCN(C(=O)c1ccco1)C2 (centres undefined) | -3.81% | -35.2%
Cc1cc(C)n(CCC(=O)N2CCCC(n3cncn3)C2)n1 (centres undefined) | -6.22% | 0.596%
